Data: PubChem BioAssay AID1697 (The Scripps Research Institute Molecular Screening Center, 2009)
The other results are listed elsewhere or left out. A number with no mark means an inactive call. Calls of active or inactive are those of the source.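 The calls were made as follows: active = percent activation above the mean of DMSO-only control wells plus 3 SD of those wells (cut at about 18% in these data); inactive = the rest.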

Molecular target: Neuropeptide Y receptor type 1 (Homo sapiens) (UniProt P25929)
Sequence (P25929 whole entry, looked up): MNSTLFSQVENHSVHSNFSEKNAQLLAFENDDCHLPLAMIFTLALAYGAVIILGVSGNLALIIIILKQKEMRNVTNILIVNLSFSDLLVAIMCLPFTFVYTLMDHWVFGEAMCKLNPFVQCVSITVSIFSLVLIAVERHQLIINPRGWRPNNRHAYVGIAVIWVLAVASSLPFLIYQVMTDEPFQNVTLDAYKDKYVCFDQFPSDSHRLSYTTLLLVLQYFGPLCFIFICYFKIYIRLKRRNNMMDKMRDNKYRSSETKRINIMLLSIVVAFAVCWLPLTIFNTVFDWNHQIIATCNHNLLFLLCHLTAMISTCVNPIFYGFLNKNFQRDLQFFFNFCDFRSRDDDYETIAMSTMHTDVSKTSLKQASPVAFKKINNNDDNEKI
Test: NPY-Y1 direct agonists without NPY, confirmation, counter-screen for NPY-Y1 potentiator project, cell-based, fluorescence (AID 1697);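 also: cells challenged with isoproterenol plus Ro 20-1724 with no NPY in test wells; Y1 agonism lowers isoproterenol-driven cAMP and reduces probe fluorescence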
Conditions: HEK293 Y1-CNGC, membrane potential fluorescence, agonist mode; at 3.6 µM; hits give high values

| Structure (SMILES) | activation |
| --- | --- |
| Cc1nn(Cc2ccccc2Cl)c(Cl)c1C(=O)OC(C(=O)NC(N)=O)C(C)C (configuration not stated) | 30.6% (active) |
| CSC1=NP(=S)(SC)N(C)c2nc3n(c21)CCC3 (configuration not stated) | 9.49% |
